From PubChem BioAssay come the findings set out here.

Broadly, the inhibition is the relative decrease from the control value, in per cent. For orientation: viability means a read-out of living cells in per cent, often relative to untreated cells.

Active and inactive are the calls of the source. Cut-off read from the data, not from the text of the source, unless noted: active = inhibition above about 30%; inactive = the rest.

For experiment [1], the target named is Pantothenate synthetase (Mycobacterium tuberculosis (strain ATCC 25618 / H37Rv)) (UniProt P9WIL5). Put plainly: Recombinant Mtb pantothenate synthetase (PanC) inhibitors, coupled enzyme, confirmatory (AID 375; call rule not given here;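 note: 0% = full reaction with vehicle and 100% = no enzyme background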). Conditions: coupled enzyme assay; at 10 µM, stronger effect = higher value.
The nature of experiment [2]: SK-BR-3 cell growth inhibitors, pilot screen, 24 h, human (AID 572;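 active = viability at or below 10% of carrier control in both of two separate runs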;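 note: compound exposure lasted between 18 and 24 h rather than exactly 24 h; 100% = carrier-treated control wells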). Particulars: SK-BR-3 viability, CellTiter-Glo luminescence, at 10 µM, stronger effect = lower value. On the technique in general: ATP-based viability assays read luminescence as a measure of living cells.
Experiment [3] is described as follows: HUVEC growth inhibition – cell-based, human, primary screen (AID 575;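 active = viability at or below 30% in both replicate assays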;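 note: 100% = median of untreated cell wells with 0.1% DMSO on each plate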). Conditions: HUVEC proliferation, CellTiter-Glo luminescence, 72 h; at 10 µM; stronger effect = lower value.
A short description of experiment [4]: growth inhibitors of H69AR lung tumor, primary screen, human, duplicate replicates (AID 580;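 active = viability at or under a set limit in both replicates, limit being median viability minus 3 SD, cut at about 48% in these data, passing the limit was not always enough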;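 note: 100% = mean luminescence of untreated wells and 0% = no signal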). Conditions: H69AR lung tumor cells viability, ATP luminescence, 72 h; at 10 µM; stronger effect = lower value.
Experiment [5] in a line: reversal of MRP1-mediated doxorubicin resistance, pilot screen, H69AR cells, doxorubicin co-treatment (AID 601;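 active = viability loss from added drug above about 55%, and viability with drug at most 40%, in both replicates, limit read from the data, passing the limit was not always enough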). Particulars: CellTiter-Glo, 72 h, at 10 µM; for differential viability (reversal): stronger effect = higher value.
A short description of experiment [6]: 384-well plate pilot, post-Golgi transport modulator project, inhibition of yeast transport mutant growth (AID 636; in the data active = inhibition above about 31%). Particulars: absorbance 615 nm, about 18 h, stronger effect = higher value.
A short description of experiment [7]: growth suppression of yeast trafficking mutant, preliminary HTS, modulators of trafficking downstream of Golgi apparatus project, 1536-format plate, OD 615 nm (AID 637). Conditions: yeast transport mutant growth, absorbance 615 nm, 18 h; stronger effect = higher value.
Setting [8] is: H69AR cells + 2 uM doxorubicin, measured here: viability with 2 uM doxorubicin, stronger effect = lower value.
The mark [9] stands for this setting: H69AR cells, compound alone cytotoxicity.

Sequence of Pantothenate synthetase (Mycobacterium tuberculosis (strain ATCC 25618 / H37Rv)) (P9WIL5 whole entry, looked up): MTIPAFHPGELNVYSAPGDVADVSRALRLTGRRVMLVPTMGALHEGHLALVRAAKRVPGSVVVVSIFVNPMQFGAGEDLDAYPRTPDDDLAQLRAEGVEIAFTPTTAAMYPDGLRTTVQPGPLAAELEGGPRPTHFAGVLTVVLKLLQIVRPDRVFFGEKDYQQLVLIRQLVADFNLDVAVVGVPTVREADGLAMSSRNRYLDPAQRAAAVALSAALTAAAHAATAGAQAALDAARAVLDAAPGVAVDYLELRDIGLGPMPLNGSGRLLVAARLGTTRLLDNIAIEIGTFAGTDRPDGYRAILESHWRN

Turning to `NCC(CC(=O)O)c1ccc(Cl)cc1` (centres undefined), the inhibition in experiment [1] was 0% (inactive); in experiment [6], -1.43% (inactive); in experiment [7], 4.67% (inactive). Besides, the viability in experiment [2] was 83% (inactive); in experiment [3], 78.3% (inactive); in experiment [4], 106% (inactive); in experiment [5] (setting [8]), 107%; in experiment [5] (setting [9]) it was 106%. Moreover, the differential viability (reversal) in experiment [5] (H69AR cells + 2 uM doxorubicin) is -1.38% (inactive).

With `CN(C)[C@@H]1C(=O)C(C(N)=O)=C(O)[C@@]2(O)C(=O)C3=C(O)c4c(O)cccc4[C@@](C)(O)[C@H]3[C@H](O)[C@@H]12`, the inhibition in experiment [1] is 3% (inactive); in experiment [6] it was 0.52% (inactive); in experiment [7], 1.17% (inactive). Further, the viability in experiment [2] was 115% (inactive); in experiment [3], 101% (inactive); in experiment [4], 103% (inactive); in experiment [5] (setting [8]), 101%; in experiment [5] (setting [9]), 103%. In addition, the differential viability (reversal) in experiment [5] (H69AR cells + 2 uM doxorubicin) was 2.03% (inactive).

In the case of `CCCNC(=O)c1c(N)n(Cc2ccc3c(c2)OCO3)c2nc3ccccc3nc12`, the inhibition was 0% (inactive) in experiment [1], -3.2% (inactive) in experiment [6] and 0.66% (inactive) in experiment [7]. Moreover, the viability was 102% (inactive) in experiment [2]; 21.8% (active) in experiment [3]; 43.8% (active) in experiment [4]; 36.8% in experiment [5] (setting [8]); 43.8% in experiment [5] (setting [9]). Further, in experiment [5] (H69AR cells + 2 uM doxorubicin), the differential viability (reversal) was 6.99% (inactive).

As to `CCOC(=O)C1SC2(C(F)F)CC1(O)c1c(c(OC)c3occc3c1OC)O2` (centres undefined), the figures for the inhibition in experiment [1], in experiment [6] and in experiment [7] were 0% (inactive), -4.73% (inactive) and 0.73% (inactive), respectively. In addition, the viability is 91% (inactive) in experiment [2]; 93.3% (inactive) in experiment [3]; 104% (inactive) in experiment [4]; 80.9% in experiment [5] (setting [8]); 104% in experiment [5] (setting [9]). Moreover, in experiment [5] (H69AR cells + 2 uM doxorubicin), the differential viability (reversal) is 22.9% (inactive).

For `CC(=NCCCN1CCOCC1)c1c(O)n(-c2ccccc2C)c(=O)[nH]c1=O`, the figures for the inhibition in experiment [1], in experiment [6] and in experiment [7] were 0% (inactive), -0.14% (inactive) and -5% (inactive), respectively. In addition, the viability was 100% (inactive) in experiment [2]; 91.3% (inactive) in experiment [3]; 92.2% (inactive) in experiment [4]; 87% in experiment [5] (setting [8]); 92.2% in experiment [5] (setting [9]). In experiment [5] (H69AR cells + 2 uM doxorubicin), the differential viability (reversal) was 5.16% (inactive).

Regarding `c1ccc2c3c([nH]c2c1)CNCC3`, the inhibition in experiment [1] was 0% (inactive); in experiment [6], -1.17% (inactive); in experiment [7], 0.5% (inactive). The viability was 116% (inactive) in experiment [2]; 77.7% (inactive) in experiment [3]; 89.9% (inactive) in experiment [4]; 80% in experiment [5] (setting [8]); 89.9% in experiment [5] (setting [9]). Also, the differential viability (reversal) in experiment [5] (H69AR cells + 2 uM doxorubicin) was 9.92% (inactive).

In the case of `COC(=O)C1C2c3ccccc3OC1(C)N=c1s/c(=C/c3cnn(C)c3C)c(=O)n12` (centres undefined), the inhibition in experiment [1] is 7% (inactive); in experiment [6], -0.81% (inactive); in experiment [7] it was 8.18% (inactive). Besides, the viability in experiment [2] is 98% (inactive); in experiment [3] it was 83.4% (inactive); in experiment [4] it was 91.8% (inactive); in experiment [5] (setting [8]) it was 88.8%; in experiment [5] (setting [9]), 91.8%. Besides, the differential viability (reversal) in experiment [5] (H69AR cells + 2 uM doxorubicin) is 2.92% (inactive).

`CN1C(=O)CN=C(c2ccc(Cl)cc2)c2cc(Cl)ccc21`: the inhibition in experiment [1] is 0% (inactive); in experiment [6] it was 0.39% (inactive); in experiment [7], 4.17% (inactive). Besides, the viability in experiment [2] is 84% (inactive); in experiment [3] it was 61.8% (inactive); in experiment [4] it was 84.8% (inactive); in experiment [5] (setting [8]), 84.5%; in experiment [5] (setting [9]), 84.8%. Further, in experiment [5] (H69AR cells + 2 uM doxorubicin), the differential viability (reversal) was 0.31% (inactive).

Take `CCCCn1c(O)c(C(C)=NC(Cc2c[nH]c3ccccc23)C(=O)OC)c(=O)[nH]c1=O` (centres undefined): the results for the inhibition in experiment [1], in experiment [6] and in experiment [7] were 1% (inactive), -4.93% (inactive) and -2.1% (inactive), respectively. Besides, the viability was 91% (inactive) in experiment [2]; 84.5% (inactive) in experiment [3]; 96.5% (inactive) in experiment [4]; 93.7% in experiment [5] (setting [8]); 96.5% in experiment [5] (setting [9]). Also, the differential viability (reversal) in experiment [5] (H69AR cells + 2 uM doxorubicin) is 2.8% (inactive).

As to `O=C(O)Cn1cc(C(=O)c2ccccc2)c2ccccc21`, the inhibition is 0% (inactive) in experiment [1], -7.07% (inactive) in experiment [6] and -0.36% (inactive) in experiment [7]. Moreover, the viability in experiment [2] is 89% (inactive); in experiment [3] it was 104% (inactive); in experiment [4], 94.7% (inactive); in experiment [5] (setting [8]), 96%; in experiment [5] (setting [9]), 94.7%. Moreover, the differential viability (reversal) in experiment [5] (H69AR cells + 2 uM doxorubicin) was -1.34% (inactive).

As to `COc1ccccc1CN1CCN(C(=O)Cc2ccccc2)CC1`, the results for the inhibition in experiment [1], in experiment [6] and in experiment [7] were 1% (inactive), -4.8% (inactive) and -4.36% (inactive), respectively. For the same compound, the viability in experiment [2] was 97% (inactive); in experiment [3] it was 101% (inactive); in experiment [4], 99.6% (inactive); in experiment [5] (setting [8]), 96.1%; in experiment [5] (setting [9]) it was 99.6%. The differential viability (reversal) in experiment [5] (H69AR cells + 2 uM doxorubicin) is 3.51% (inactive).

Take `CC[C@@H](CO)NC(=O)[C@@H]1C=C2c3cccc4c3c(cn4C)C[C@H]2N(C)C1`: the inhibition in experiment [1] was 7% (inactive); in experiment [6], 1.17% (inactive); in experiment [7], -2% (inactive). Further, the viability is 147% (inactive) in experiment [2]; 96.8% (inactive) in experiment [3]; 95.4% (inactive) in experiment [4]; 96.6% in experiment [5] (setting [8]); 95.4% in experiment [5] (setting [9]). Also, the differential viability (reversal) in experiment [5] (H69AR cells + 2 uM doxorubicin) is -1.17% (inactive).

On to `CNCC(O)c1ccc(O)cc1` (centres undefined), for which the inhibition in experiment [1] was 0% (inactive); in experiment [6], -1.82% (inactive); in experiment [7], 8.83% (inactive). Also, the viability is 120% (inactive) in experiment [2]; 95.6% (inactive) in experiment [3]; 102% (inactive) in experiment [4]; 85.9% in experiment [5] (setting [8]); 102% in experiment [5] (setting [9]). Also, the differential viability (reversal) in experiment [5] (H69AR cells + 2 uM doxorubicin) is 15.7% (inactive).

For `CN1CC[C@@]23CCCC[C@@H]2[C@@H]1Cc1ccc(O)cc13`, the inhibition in experiment [1] was 1% (inactive); in experiment [6] it was -3.12% (inactive); in experiment [7], -0.33% (inactive). Moreover, the viability was 88% (inactive) in experiment [2]; 79.4% (inactive) in experiment [3]; 95.8% (inactive) in experiment [4]; 88% in experiment [5] (setting [8]); 95.8% in experiment [5] (setting [9]). Moreover, in experiment [5] (H69AR cells + 2 uM doxorubicin), the differential viability (reversal) is 7.79% (inactive).

For the compound `O=C(Cn1ncc2c3ccccc3n(Cc3ccc(F)cc3)c2c1=O)N1CCC2(CC1)OCCO2`, the inhibition in experiment [1] is 7% (inactive); in experiment [6], -5.41% (inactive); in experiment [7], -2.55% (inactive). Further, the viability in experiment [2] is 86% (inactive); in experiment [3], 96% (inactive); in experiment [4], 89.2% (inactive); in experiment [5] (setting [8]), 98.4%; in experiment [5] (setting [9]), 89.2%. Moreover, the differential viability (reversal) in experiment [5] (H69AR cells + 2 uM doxorubicin) is -9.23% (inactive).

With `COc1ccc(CCn2c(O)c(C=NCc3cccnc3)c(=O)[nH]c2=O)cc1OC`, the inhibition in experiment [1] was 0% (inactive); in experiment [6], -4.67% (inactive); in experiment [7], 1.97% (inactive). In addition, the viability was 63% (inactive) in experiment [2]; 118% (inactive) in experiment [3]; 95.4% (inactive) in experiment [4]; 94.3% in experiment [5] (setting [8]); 95.4% in experiment [5] (setting [9]). In addition, the differential viability (reversal) in experiment [5] (H69AR cells + 2 uM doxorubicin) was 1.12% (inactive).
